Where “and” joins values, the source holds several entries; their conditions need not be identical. Equal values may be shown once. The whole screen tested about 5,700 compounds, of which about 85 (1%) were called active. No stated cut-off is given here; in the data, active means p53-positive nuclei above about 36% (passing the limit was not always enough); inactive means the rest. This excerpt belongs to a sample that is enriched for actives. More than one record can exist for a structure, and the calls need not agree.
How the values were obtained:
[1] = nuclear p53 accumulation, HPV+ cells – imaging, p53-positive nuclei imaging, 24 h, 48 h (AID 1508601); conditions: 24/48 h
[2] = biological target: Cellular tumor antigen p53 (Homo sapiens) (UniProt P04637); test: as above; conditions: 24/48 h, stronger effect = higher value
Sequence of Cellular tumor antigen p53 (Homo sapiens) (P04637 whole entry, looked up): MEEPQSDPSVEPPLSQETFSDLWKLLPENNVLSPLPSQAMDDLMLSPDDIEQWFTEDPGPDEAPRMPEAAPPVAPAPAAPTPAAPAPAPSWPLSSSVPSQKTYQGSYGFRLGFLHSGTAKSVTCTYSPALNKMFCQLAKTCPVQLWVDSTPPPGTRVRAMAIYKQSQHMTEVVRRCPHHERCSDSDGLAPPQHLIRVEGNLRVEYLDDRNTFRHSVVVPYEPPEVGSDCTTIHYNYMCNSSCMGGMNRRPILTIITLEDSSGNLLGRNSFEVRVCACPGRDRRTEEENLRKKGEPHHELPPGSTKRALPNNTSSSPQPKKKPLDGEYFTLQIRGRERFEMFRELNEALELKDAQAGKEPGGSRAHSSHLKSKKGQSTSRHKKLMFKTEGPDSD

[3] = measured here: cell number at 24 h, Library stock concentration: 10 mM
[4] = measured here: cell number at 48 h, Library stock concentration: 10 mM
[5] = Library stock concentration: 10 mM
[6] = measured here: p53 positive nuclei at 24 h, Library stock concentration: 10 mM
[7] = measured here: cell number at 24 h, Library stock concentration: 80 uM
[8] = measured here: cell number at 24 h, Library stock concentration: 400 uM
[9] = measured here: cell number at 24 h, Library stock concentration: 2 mM
[10] = measured here: cell number at 48 h, Library stock concentration: 80 uM
[11] = measured here: cell number at 48 h, Library stock concentration: 400 uM
[12] = measured here: cell number at 48 h, Library stock concentration: 2 mM
[13] = Library stock concentration: 80 uM
[14] = Library stock concentration: 400 uM
[15] = Library stock concentration: 2 mM
[16] = measured here: p53 positive nuclei at 24 h, Library stock concentration: 80 uM
[17] = measured here: p53 positive nuclei at 24 h, Library stock concentration: 400 uM
[18] = measured here: p53 positive nuclei at 24 h, Library stock concentration: 2 mM
[19] = measured here: cell number at 24 h, concentration not given here
[20] = measured here: cell number at 48 h, concentration not given here
[21] = measured here: p53 positive nuclei at 24 h, concentration not given here

CNC(=O)c1ccc(Nc2ncc(C(F)(F)F)c(NCc3nccnc3N(C)S(C)(=O)=O)n2)cc1
nuclei count, normalised ([1]; measured here: cell number at 24 h, Library stock concentration: 46 uM): 91.8% | nuclei count, normalised ([1]; measured here: cell number at 24 h, Library stock concentration: 278 uM): 82% | nuclei count, normalised ([1]; measured here: cell number at 24 h, Library stock concentration: 1.67 mM): 95.8% | nuclei count, normalised [1, 3]: 47.5% | nuclei count, normalised ([1]; measured here: cell number at 48 h, Library stock concentration: 46 uM): 91.6% | nuclei count, normalised ([1]; measured here: cell number at 48 h, Library stock concentration: 278 uM): 86.7% | nuclei count, normalised ([1]; measured here: cell number at 48 h, Library stock concentration: 1.67 mM): 108% | nuclei count, normalised [1, 4]: 33.5% | p53-positive nuclei, normalised ([2]; Library stock concentration: 46 uM): -0.225% (inactive) | p53-positive nuclei, normalised ([2]; Library stock concentration: 278 uM): -0.256% (inactive) | p53-positive nuclei, normalised ([2]; Library stock concentration: 1.67 mM): 0.138% (inactive) | p53-positive nuclei, normalised [2, 5]: 14.9% (inactive) | p53-positive nuclei, normalised ([2]; measured here: p53 positive nuclei at 24 h, Library stock concentration: 46 uM): -0.00777% | p53-positive nuclei, normalised ([2]; measured here: p53 positive nuclei at 24 h, Library stock concentration: 278 uM): -0.0569% | p53-positive nuclei, normalised ([2]; measured here: p53 positive nuclei at 24 h, Library stock concentration: 1.67 mM): 0.153% | p53-positive nuclei, normalised [2, 6]: 8.89%

CS(=O)(=O)c1cccc(CNc2nc(Nc3ccc4c(c3)CCC(=O)N4)ncc2C(F)(F)F)c1
nuclei count, normalised [1, 7]: 112% | nuclei count, normalised [1, 8]: 104% | nuclei count, normalised [1, 9]: 111% | nuclei count, normalised ([1]; measured here: cell number at 24 h, Library stock concentration: 3.33 mM): 70.4% | nuclei count, normalised [1, 3]: 48.4% | nuclei count, normalised [1, 10]: 115% | nuclei count, normalised [1, 11]: 109% | nuclei count, normalised [1, 12]: 115% | nuclei count, normalised ([1]; measured here: cell number at 48 h, Library stock concentration: 3.33 mM): 76.2% | nuclei count, normalised [1, 4]: 28.9% | p53-positive nuclei, normalised [2, 13]: 0.032% (inactive) | p53-positive nuclei, normalised [2, 14]: -0.135% (inactive) | p53-positive nuclei, normalised [2, 15]: 0.159% (inactive) | p53-positive nuclei, normalised ([2]; Library stock concentration: 3.33 mM): -0.301% (inactive) | p53-positive nuclei, normalised [2, 5]: 1.33% (inactive) | p53-positive nuclei, normalised [2, 16]: -0.0118% | p53-positive nuclei, normalised [2, 17]: -0.00681% | p53-positive nuclei, normalised [2, 18]: 0.177% | p53-positive nuclei, normalised ([2]; measured here: p53 positive nuclei at 24 h, Library stock concentration: 3.33 mM): -0.516% | p53-positive nuclei, normalised [2, 6]: 0.847%

CN(c1ccccc1CNc1nc(Nc2ccc3c(c2)CC(=O)N3)ncc1C(F)(F)F)S(C)(=O)=O
nuclei count, normalised [1, 7]: 112% and 102% | nuclei count, normalised [1, 8]: 112% and 102% | nuclei count, normalised [1, 9]: 83.1% and 86.6% | nuclei count, normalised [1, 3]: 33.4% and 36.5% | nuclei count, normalised [1, 10]: 116% and 109% | nuclei count, normalised [1, 11]: 120% and 115% | nuclei count, normalised [1, 12]: 81.2% and 88.6% | nuclei count, normalised [1, 4]: 22.6% and 25.6% | p53-positive nuclei, normalised [2, 13]: -0.0383% (inactive) and 0.0654% (inactive) | p53-positive nuclei, normalised [2, 14]: 0.0612% (inactive) and 0.141% (inactive) | p53-positive nuclei, normalised [2, 15]: 1.2% (inactive) and 0.96% (inactive) | p53-positive nuclei, normalised [2, 5]: 55.4% (inactive) and 54.9% (active) | p53-positive nuclei, normalised [2, 16]: -0.06% and 0.248% | p53-positive nuclei, normalised [2, 17]: 0.0578% and 0.322% | p53-positive nuclei, normalised [2, 18]: 0.201% and 0.404% | p53-positive nuclei, normalised [2, 6]: 43.5% and 27.2%

CCCCC/C=C/C=C1/C=CC(=O)[C@@H]1C/C=C\CCCC(=O)O
nuclei count, normalised [1, 19]: 106% | nuclei count, normalised [1, 20]: 102% | p53-positive nuclei, normalised ([2]; concentration not given here): 0.0559% (inactive) | p53-positive nuclei, normalised [2, 21]: 0.0826%

O=C(O)CCC/C=C\C[C@@H]1[C@@H](/C=C/[C@@H](O)COc2ccccc2)[C@H](O)C[C@@H]1O
nuclei count, normalised [1, 19]: 96% | nuclei count, normalised [1, 20]: 102% | p53-positive nuclei, normalised ([2]; concentration not given here): -0.0602% (inactive) | p53-positive nuclei, normalised [2, 21]: -0.00687%

COC(=O)C#Cc1ccc([N+](=O)[O-])cc1
nuclei count, normalised ([1]; measured here: cell number at 24 h, Library stock concentration: 500 nM): 110% | nuclei count, normalised ([1]; measured here: cell number at 24 h, Library stock concentration: 1.5 uM): 114% | nuclei count, normalised ([1]; measured here: cell number at 24 h, Library stock concentration: 4.6 uM): 106% | nuclei count, normalised ([1]; measured here: cell number at 24 h, Library stock concentration: 13.7 uM): 116% | nuclei count, normalised ([1]; measured here: cell number at 24 h, Library stock concentration: 41 uM): 110% | nuclei count, normalised ([1]; measured here: cell number at 24 h, Library stock concentration: 123 uM): 103% | nuclei count, normalised ([1]; measured here: cell number at 24 h, Library stock concentration: 370 uM): 118% | nuclei count, normalised ([1]; measured here: cell number at 24 h, Library stock concentration: 1.111 mM): 107% | nuclei count, normalised ([1]; measured here: cell number at 24 h, Library stock concentration: 3.333 mM): 74.6% | nuclei count, normalised [1, 3]: 49.2% | nuclei count, normalised ([1]; measured here: cell number at 48 h, Library stock concentration: 500 nM): 111% | nuclei count, normalised ([1]; measured here: cell number at 48 h, Library stock concentration: 1.5 uM): 112% | nuclei count, normalised ([1]; measured here: cell number at 48 h, Library stock concentration: 4.6 uM): 112% | nuclei count, normalised ([1]; measured here: cell number at 48 h, Library stock concentration: 13.7 uM): 112% | nuclei count, normalised ([1]; measured here: cell number at 48 h, Library stock concentration: 41 uM): 114% | nuclei count, normalised ([1]; measured here: cell number at 48 h, Library stock concentration: 123 uM): 106% | nuclei count, normalised ([1]; measured here: cell number at 48 h, Library stock concentration: 370 uM): 117% | nuclei count, normalised ([1]; measured here: cell number at 48 h, Library stock concentration: 1.111 mM): 108% | nuclei count, normalised ([1]; measured here: cell number at 48 h, Library stock concentration: 3.333 mM): 69.9% | nuclei count, normalised [1, 4]: 32.5% | p53-positive nuclei, normalised ([2]; Library stock concentration: 500 nM): -0.248% (inactive) | p53-positive nuclei, normalised ([2]; Library stock concentration: 1.5 uM): 0.113% (inactive) | p53-positive nuclei, normalised ([2]; Library stock concentration: 4.6 uM): -0.0386% (inactive) | p53-positive nuclei, normalised ([2]; Library stock concentration: 13.7 uM): 0.351% (inactive) | p53-positive nuclei, normalised ([2]; Library stock concentration: 41 uM): -0.0492% (inactive) | p53-positive nuclei, normalised ([2]; Library stock concentration: 123 uM): 0.00469% (inactive) | p53-positive nuclei, normalised ([2]; Library stock concentration: 370 uM): 0.132% (inactive) | p53-positive nuclei, normalised ([2]; Library stock concentration: 1.111 mM): -0.122% (inactive) | p53-positive nuclei, normalised ([2]; Library stock concentration: 3.333 mM): 0.307% (inactive) | p53-positive nuclei, normalised [2, 5]: 69.2% (active) | p53-positive nuclei, normalised ([2]; measured here: p53 positive nuclei at 24 h, Library stock concentration: 500 nM): -0.0875% | p53-positive nuclei, normalised ([2]; measured here: p53 positive nuclei at 24 h, Library stock concentration: 1.5 uM): -0.0262% | p53-positive nuclei, normalised ([2]; measured here: p53 positive nuclei at 24 h, Library stock concentration: 4.6 uM): -0.0872% | p53-positive nuclei, normalised ([2]; measured here: p53 positive nuclei at 24 h, Library stock concentration: 13.7 uM): 0.099% | p53-positive nuclei, normalised ([2]; measured here: p53 positive nuclei at 24 h, Library stock concentration: 41 uM): 0.0546% | p53-positive nuclei, normalised ([2]; measured here: p53 positive nuclei at 24 h, Library stock concentration: 123 uM): -0.148% | p53-positive nuclei, normalised ([2]; measured here: p53 positive nuclei at 24 h, Library stock concentration: 370 uM): -0.0792% | p53-positive nuclei, normalised ([2]; measured here: p53 positive nuclei at 24 h, Library stock concentration: 1.111 mM): -0.148% | p53-positive nuclei, normalised ([2]; measured here: p53 positive nuclei at 24 h, Library stock concentration: 3.333 mM): 0.591% | p53-positive nuclei, normalised [2, 6]: 73.8%

CC(=O)Nc1ccc(S(=O)(=O)Nc2ccc([N+](=O)[O-])cc2)cc1
nuclei count, normalised [1, 19]: 87.2% | nuclei count, normalised [1, 20]: 92.6% | p53-positive nuclei, normalised ([2]; concentration not given here): -0.0672% (inactive) | p53-positive nuclei, normalised [2, 21]: 0.0938%

O=C(N[C@@H](CO)[C@H](O)c1ccc([N+](=O)[O-])cc1)C(Cl)Cl
nuclei count, normalised [1, 19]: 109% | nuclei count, normalised [1, 20]: 107% | p53-positive nuclei, normalised ([2]; concentration not given here): -0.175% (inactive) | p53-positive nuclei, normalised [2, 21]: -0.247%

Source: PubChem BioAssay AID1508601 (ICCB-Longwood Screening Facility, Harvard Medical School, 2020)
